The text below walks through data of ChEMBL document CHEMBL3988442, “University of Dundee, Small-Polar-MMV Screening Library” (2021).

Molecules are shown by their SMILES.

For the first test, the system named is Trypanosoma cruzi. Briefly: Trypanosoma cruzi phosphomannomutase and mannose-1-phosphate guanylyltransferase assay. It counts as functional. Further details: scale not given: direction of the effect not stated beside the values. Conditions: 10 µM.
In the case of `O=S(=O)(NCCN1CCCCC1Cn1cncn1)c1ccccc1` (stereo not given), the Percent Effect was found to be 1.68%.
For the compound `Cc1cccc(N2CC[C@@H]3CN(Cc4csc(C)n4)CCO[C@@H]3C2)n1`, the Percent Effect came out at 6.52%.
On to `CCc1nc(C2CCCN2C(=O)C2=COCC2)no1` (stereo not given), for which the Percent Effect was -4.02%.
Still for that read-out and setting: to `O=C(NCCOc1ccc2c(c1)OCO2)N1CCC1` belongs -3.36%; to `COCCN1C(=O)CCC12CCN(C(=O)NC(C)C)CC2`, -0.938%; to `O=C1CN(Cc2ccc(-c3ccccc3C(=O)O)cc2)CCN1`, -4.73%.
Still for that read-out and setting: to `CC(C)c1cc(C(=O)NCCN2CCCS2(=O)=O)n[nH]1` belongs 0.469%; to `Cc1cnc(CN2CCCC(c3cc(C(F)(F)F)[nH]n3)C2)cn1` (stereo not given), -2.21%.
As to `COCCOc1cccc(C(=O)N2CCCC(n3cccn3)C2)c1` (stereo not given), the Percent Effect is -0.746%.
With `Cc1cc(CN(C)C(=O)NCC(C)N2CCc3ccccc32)no1` (stereo not given), the Percent Effect is 1.31%.
In the case of `CCn1cnnc1CNC(=O)N1CCOCC1`, the Percent Effect is -3.41%.
Consider `Cn1nc2c(cc1=O)CN(Cc1nnc(C3CC3)o1)CC2`, for which the Percent Effect is -6.29%.
Regarding `Fc1cnc(N2CCOC3(CCN(Cc4ccsc4)CC3)C2)nc1`, the Percent Effect was -6.52%.
Take `OCC1CCCCN1c1ccc(-c2nc(-c3ccccc3F)no2)cn1` (stereo not given): the Percent Effect was found to be 5.14%.
For `CCc1cc(C(=O)N2CCC(Nc3ccc(C)nn3)CC2)sc1C`, the Percent Effect was 3.61%.
On the same count and under the same terms, in the case of `CC(=O)N1CCCN(CC(C)(O)c2cccc(C(F)(F)F)c2)CC1` (stereo not given) it was 2.42%; in that of `CC(C)c1ncncc1C(=O)NCCN1CCCS1(=O)=O`, 7.98%; in that of `Cn1cc(-c2nc(CN3CCc4c(ncn4C4CC4)C3)cs2)cn1`, 3.54%.
Regarding `CC(C)n1ccnc1C1CCN(C(=O)c2cc[nH]n2)CC1`, the Percent Effect came to 5.53%.
As for `O=C(C1CCOC1)N1CC[C@@H](O)[C@@H]1Cc1ccccc1` (stereo not given in full), the Percent Effect is -10.1%.
Same read-out and setting: to `O=C(c1cccnc1)N1CCn2nnc(COc3cccnc3)c2C1` belongs -6.13%; to `Cc1[nH]/c(=N\C(=O)c2csc(NC3CC3)n2)sc1C`, -1.84%; to `O=C(CSc1ccc(F)c(F)c1)NS(=O)(=O)c1ccc2c(c1)OCCO2`, 0.282%.
Take `O=C(C1CCOCC1)N1CC[C@H]2C[C@@H](c3ccncn3)O[C@@H]2C1`: the Percent Effect came to 5.55%.
On to `Cc1ccc(OCC(=O)NS(=O)(=O)c2c(C)noc2C)cc1C`, for which the Percent Effect is -1.41%.
As for `CCn1nc2c(cc1=O)CN(CC(=O)Nc1nc(C)c(C)s1)CC2`, the Percent Effect was -9.7%.
Turning to `Cc1[nH]/c(=N\C(=O)c2csc(NCC(C)C)n2)sc1C`, the Percent Effect was -3.2%.
On to `COCCN1CCCN(C(=O)NC(C)Cn2cccn2)CC1` (stereo not given), for which the Percent Effect is -8.77%.
`CC(Nc1cccc(CN2CCOC2=O)c1)C(=O)N1CCNC1=O` (stereo not given): the Percent Effect was -5.16%.
On to `CCn1ccnc1CN1CCCN(C(=O)c2cccc(C#N)c2)CC1`, for which the Percent Effect came out at 7.79%.
For the compound `CN(C)CCN1CCCC12CCN(C(=O)c1cccn1C)CC2`, the Percent Effect stood at 2.04%.
For the compound `O=C(CN1CCCC(c2ccc(C(=O)O)cc2)C1)NC1CC1` (stereo not given), the Percent Effect was 7.08%.
With `CN(Cc1noc(C2CC2)n1)C1CCN(Cc2nnc(C3CC3)o2)C1` (stereo not given), the Percent Effect was -6.16%.
For `Cc1occc1C(=O)N1CCC2(CCC(C(=O)NCC3CC3)O2)CC1` (stereo not given), the Percent Effect is -0.75%.
On to `O=C1C(NCc2nnc3n2CCCC3)CCN1c1ccccc1` (stereo not given), for which the Percent Effect is 8.17%.
Regarding `COc1ccccc1OC1CCN(Cc2cnc(N(C)C)nc2)CC1`, the Percent Effect was -1.84%.
Turning to `Cc1nccn1-c1cccc(C2CCCN(C(=O)c3cc[nH]n3)C2)n1` (stereo not given), the Percent Effect worked out at 0.395%.
As to `Cc1ccc(CN2CCC(c3nnc(CN4CCCCC4)n3C)CC2)o1`, the Percent Effect was -0.873%.
Turning to `Cc1c(F)cc(C(=O)O)cc1S(=O)(=O)Nc1cccc(C(F)F)c1`, the Percent Effect was 1.03%.
`Cc1noc(C(C)C)c1C(=O)NCCCOC(C)C`: the Percent Effect worked out at 0.373%.

A further test has as its target T1, Arginase-2, mitochondrial (Homo sapiens) (UniProt P78540).
T1 sequence (whole entry): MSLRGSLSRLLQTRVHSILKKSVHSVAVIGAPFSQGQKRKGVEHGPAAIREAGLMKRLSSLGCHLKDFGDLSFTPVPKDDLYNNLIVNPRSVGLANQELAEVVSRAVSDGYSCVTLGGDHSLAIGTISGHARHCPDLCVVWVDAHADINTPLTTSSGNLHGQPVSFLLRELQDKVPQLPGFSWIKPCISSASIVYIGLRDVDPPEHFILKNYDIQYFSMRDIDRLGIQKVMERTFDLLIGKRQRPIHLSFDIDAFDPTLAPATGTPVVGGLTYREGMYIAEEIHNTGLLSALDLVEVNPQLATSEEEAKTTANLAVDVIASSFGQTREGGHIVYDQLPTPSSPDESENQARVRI
Briefly: in vitro enzyme assay to detect the production of urea directly proportional to the activity of Arginase II. It counts as functional. Further details: scale not given: in the data most compounds retested in dose-response had high values. Particulars: 33.3 µM.
As to `O=S(=O)(NCCN1CCCCC1Cn1cncn1)c1ccccc1` (stereo not given), the Percent Effect was determined as 7.99%.
On the same count and under the same terms, to `Cc1cccc(N2CC[C@@H]3CN(Cc4csc(C)n4)CCO[C@@H]3C2)n1` belongs -6.88%.
Turning to `CCc1nc(C2CCCN2C(=O)C2=COCC2)no1` (stereo not given), the Percent Effect is -0.444%.
The same measure, in the same setting: to `O=C(NCCOc1ccc2c(c1)OCO2)N1CCC1` belongs 5.94%; to `COCCN1C(=O)CCC12CCN(C(=O)NC(C)C)CC2`, -0.457%; to `O=C1CN(Cc2ccc(-c3ccccc3C(=O)O)cc2)CCN1`, -1.33%.
Regarding `CC(C)c1cc(C(=O)NCCN2CCCS2(=O)=O)n[nH]1`, the Percent Effect stood at 4.92%.
Consider `Cc1cnc(CN2CCCC(c3cc(C(F)(F)F)[nH]n3)C2)cn1` (stereo not given), for which the Percent Effect stood at 3.55%.
As to `COCCOc1cccc(C(=O)N2CCCC(n3cccn3)C2)c1` (stereo not given), the Percent Effect was -1.84%.
Still for that read-out and setting: to `Cc1cc(CN(C)C(=O)NCC(C)N2CCc3ccccc32)no1` (stereo not given) belongs -2.25%; to `CCn1cnnc1CNC(=O)N1CCOCC1`, 2.66%; to `Cn1nc2c(cc1=O)CN(Cc1nnc(C3CC3)o1)CC2`, 0.41%.
As for `Fc1cnc(N2CCOC3(CCN(Cc4ccsc4)CC3)C2)nc1`, the Percent Effect was determined as 6.88%.
With `OCC1CCCCN1c1ccc(-c2nc(-c3ccccc3F)no2)cn1` (stereo not given), the Percent Effect was found to be 16.4%.
The same measure, in the same setting: in the case of `CCc1cc(C(=O)N2CCC(Nc3ccc(C)nn3)CC2)sc1C` it was -4.88%; in that of `CC(=O)N1CCCN(CC(C)(O)c2cccc(C(F)(F)F)c2)CC1` (stereo not given), -7.99%.
With `CC(C)c1ncncc1C(=O)NCCN1CCCS1(=O)=O`, the Percent Effect worked out at 3.69%.
As for `Cn1cc(-c2nc(CN3CCc4c(ncn4C4CC4)C3)cs2)cn1`, the Percent Effect was -0.615%.
As to `CC(C)n1ccnc1C1CCN(C(=O)c2cc[nH]n2)CC1`, the Percent Effect stood at 14.3%.
The same measure, in the same setting: to `O=C(C1CCOC1)N1CC[C@@H](O)[C@@H]1Cc1ccccc1` (stereo not given in full) belongs 3.2%; to `O=C(c1cccnc1)N1CCn2nnc(COc3cccnc3)c2C1`, 4.45%; to `Cc1[nH]/c(=N\C(=O)c2csc(NC3CC3)n2)sc1C`, -1.75%.
For `O=C(CSc1ccc(F)c(F)c1)NS(=O)(=O)c1ccc2c(c1)OCCO2`, the Percent Effect came out at 1.23%.
On to `O=C(C1CCOCC1)N1CC[C@H]2C[C@@H](c3ccncn3)O[C@@H]2C1`, for which the Percent Effect is -6.48%.
On to `Cc1ccc(OCC(=O)NS(=O)(=O)c2c(C)noc2C)cc1C`, for which the Percent Effect is 0.41%.
Still for that read-out and setting: in the case of `CCn1nc2c(cc1=O)CN(CC(=O)Nc1nc(C)c(C)s1)CC2` it was 1.84%; in that of `Cc1[nH]/c(=N\C(=O)c2csc(NCC(C)C)n2)sc1C`, -2.45%; in that of `COCCN1CCCN(C(=O)NC(C)Cn2cccn2)CC1` (stereo not given), 4.3%.
Regarding `CC(Nc1cccc(CN2CCOC2=O)c1)C(=O)N1CCNC1=O` (stereo not given), the Percent Effect was -2.46%.
The same measure, in the same setting: to `CCn1ccnc1CN1CCCN(C(=O)c2cccc(C#N)c2)CC1` belongs 7.38%.
Same read-out and setting: in the case of `CN(C)CCN1CCCC12CCN(C(=O)c1cccn1C)CC2` it was -2.02%.
In the case of `O=C(CN1CCCC(c2ccc(C(=O)O)cc2)C1)NC1CC1` (stereo not given), the Percent Effect came to 8.04%.
Take `CN(Cc1noc(C2CC2)n1)C1CCN(Cc2nnc(C3CC3)o2)C1` (stereo not given): the Percent Effect was found to be 1.02%.
With `Cc1occc1C(=O)N1CCC2(CCC(C(=O)NCC3CC3)O2)CC1` (stereo not given), the Percent Effect was 1.83%.
`O=C1C(NCc2nnc3n2CCCC3)CCN1c1ccccc1` (stereo not given): the Percent Effect was 7.79%.
Same read-out and setting: to `COc1ccccc1OC1CCN(Cc2cnc(N(C)C)nc2)CC1` belongs -3.15%; to `Cc1nccn1-c1cccc(C2CCCN(C(=O)c3cc[nH]n3)C2)n1` (stereo not given), -3.98%; to `Cc1ccc(CN2CCC(c3nnc(CN4CCCCC4)n3C)CC2)o1`, -0.35%.
Regarding `Cc1c(F)cc(C(=O)O)cc1S(=O)(=O)Nc1cccc(C(F)F)c1`, the Percent Effect was 0.41%.
With `Cc1noc(C(C)C)c1C(=O)NCCCOC(C)C`, the Percent Effect is -2.25%.
